Bioassay records: PubChem, several laboratories
Shown are actives, neighbours in structure and some others; about 3.7% of the full set was active somewhere.
MazF activator = increases E. coli MazEF RNase cleavage of RNA; AID 504720; P0AE70; FAM/BHQ RNA-DNA oligo cleavage fluorescence, 5 h; 350,000 tested, 0.32% active; activation, % at 20 µM; in the data active = activation above about 50%
Target sequence (P0AE70 whole entry, looked up): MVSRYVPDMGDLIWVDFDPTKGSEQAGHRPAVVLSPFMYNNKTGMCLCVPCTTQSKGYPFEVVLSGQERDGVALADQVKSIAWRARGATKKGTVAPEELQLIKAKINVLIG
BoNT-F LC inh = inhibitors of Botulinum neurotoxin F light chain protease. 360,000 tested, 0.22% active. AID 588497. Multiplex microsphere protease cleavage assay, flow cytometry. inhibition, % at 10 µM; in the data active = inhibition above about 35%, passing the limit was not always enough; inconclusive = no clear call, values can overlap the other calls
Bead autofluor = counter-screen for toxin protease inhibitors: compound fluorescence. compound autofluorescence counterscreen, microsphere flow cytometry; active compounds read high. fluorescence intensity (no concentration beside the values). AID 624483. 360,000 tested, 3.1% active; in the data active = fluorescence intensity above about 16000; inconclusive = no clear call, values can overlap the other calls
BoNT A protease = BoNT A light chain protease inhibition | 360,000 tested, 0.17% active | multiplex microsphere protease substrate cleavage, flow cytometry | AID 588499 | inhibition, % at 10 µM
Anthrax LF inh2 = anthrax lethal factor protease inhibition | P15917 | multiplex microsphere protease cleavage assay, LF | inhibition, % at 10 µM | 360,000 tested, 0.12% active | AID 588501
Numbers stand for hits; – = inactive; ? = inconclusive; · = no result shown; + = active, no number. Rule as the data show it, unless noted: active = inhibition above about 30%; inconclusive = no clear call, values can overlap the other calls; inactive = below that.

SMILES | MazF activator | BoNT-F LC inh | Bead autofluor | BoNT A protease | Anthrax LF inh2
CN(Cc1ccccc1)C(=O)c1ccc(Cc2cn(C)c3ccccc23)nc1 | · | – | – | – | –
CCC(NS(=O)(=O)c1ccc(C)cc1)C(=O)O (stereo not drawn) | – | – | 21879 | – | –
CC1(C)CC(N2CCCCC2)=CC(=[N+]2CCCCC2)C1 | – | – | 27656 | – | –
Cc1ccc(N2C(=O)N(CC(=O)N3c4ccccc4CC3C)C(=O)C2C)cc1 (stereo not drawn) | – | – | – | – | –
Cc1ccccc1C1CC(=O)Oc2cc(O)ccc21 (stereo not drawn) | – | – | – | – | –
O=C(CN1C(=O)NC2(CCc3ccccc32)C1=O)Nc1ccc(N2CCOCC2)cc1 (stereo not drawn) | – | – | 16378 | – | –
COc1ccc2c(c1OC)OCC2C (stereo not drawn) | – | – | – | – | –
Clc1ccc(CSc2nncn2-c2ccccn2)cc1 | – | – | 23849 | – | –
O=C(c1ccccc1F)N1CCN(c2ccccc2)CC1 | – | – | 19300 | – | –
CCCNC(=O)C1(C)CCN(C(=O)c2ccc3c(c2)CCO3)C1 (stereo not drawn) | · | – | – | – | –
Cc1ccc(-c2nc(CSCC(=O)NCCCN3CCOCC3)c(C)o2)cc1 | – | – | – | – | –
CCn1c(SCC(=O)N/N=C/c2ccc(OC)c(OC)c2)nc2ccccc21 | – | – | 22575 | – | –
c1ccc2oc(NC3=NCN(C4CCCCC4)CN3)nc2c1 | – | · | · | · | ·
NC(=O)c1ccccc1N | – | – | – | – | –
CC(=O)c1cccc(NC(=O)NCc2cccnc2)c1 | – | – | 20530 | – | –
O=C(Nc1cccc(C(F)(F)F)c1)c1cccn(Cc2ccc3c(c2)OC(F)(F)O3)c1=O | – | – | 20449 | – | –
CCN(C(=O)CSc1nc(C)c(C)c(C)n1)C1CCS(=O)(=O)C1 (stereo not drawn) | – | – | – | – | –
O=C(Oc1c(Cl)cc(Cl)c2cccnc12)N1CCOCC1 | – | – | ? | ? | ?
COc1ccc(-c2coc3cc(OC(C)=O)ccc3c2=S)cc1 | – | – | – | – | –
O=C1COc2ccc(OCc3ccc(F)cc3)cc21 | – | – | 23249 | – | –
COc1ccc(N2CCN(Cc3nc4ccsc4c(=O)[nH]3)CC2)cc1 | – | – | 20654 | – | –
O=C(NCc1ccccn1)Nc1ccc2c(c1)OCO2 | – | – | 17706 | – | –
COc1ccc(Cc2c(-c3ccc(F)cc3)nc3ccc(Cl)cn23)c(C)c1 | · | – | – | – | –
Cc1ccc(NC(=O)c2ccc(NCCCN3CCOCC3)c([N+](=O)[O-])c2)cc1Cl | – | – | – | – | –
COc1ccc(NC(=O)C2(c3ccc(NC(=O)c4ccc(OC(C)=O)cc4)cc3)CCCC2)cc1 | – | – | 20395 | – | –
SMILES | MazF activator | BoNT-F LC inh | Bead autofluor | BoNT A protease | Anthrax LF inh2
COc1cc2cc(CN(Cc3ccc4c(c3)OCO4)C(=O)c3ccco3)c(=O)[nH]c2cc1OC | – | – | 16500 | – | –
O=C(CSc1nc(-c2ccccc2)c(-c2ccccc2)o1)Nc1nncs1 | – | – | – | – | –
Cc1ccccc1OCc1nnc(SCc2cc(=O)[nH]c3ccccc23)o1 | 65 | – | – | – | –
COc1ccc2nc(NCCO)[nH]c2c1 | – | – | – | – | –
COc1cc2c(cc1NC(=O)CCCCCN1C(=O)CCC1=O)oc1ccccc12 | – | – | 24230 | – | –
CCC(C)(C)C1CCC2(CC1)NC(=O)N(CC(=O)N(C)Cc1ccc3c(c1)OCCO3)C2=O (stereo not drawn) | – | – | – | – | –
CCOC(=O)NC1(C(F)(F)F)C(=O)N(Cc2ccccn2)C2=C1C(=O)CC(C)(C)C2 (stereo not drawn) | – | – | 16536 | – | –
CCN(CC)c1nc2n(c(=O)n1)CCN2CC | – | – | 21466 | – | –
O=C(CN1C(=O)c2ccccc2S1(=O)=O)N1CCOCC1 | – | – | 20391 | – | –
O=C(Nc1nc2c(s1)CCCC2=O)c1cnccn1 | – | – | 23908 | – | –
O=C(c1ccco1)C12CN3CN(CN(C3)C1)C2 | – | – | 21201 | – | –
COc1ccc(OCCSc2nnc(CCNC(=O)c3ccc(Cl)c(Cl)c3)n2C)cc1 | – | – | 20984 | – | –
O=C(Nc1cccc(C(F)(F)F)c1)c1csc([C@@H]2O[C@H](CO)[C@@H](O)[C@H]2O)n1 | · | – | – | – | –
CCS(=O)(=O)c1ccc2oc(Nc3cc(C)cc(C)c3)nc2c1 | – | – | 20341 | – | –
COc1ccc2c(-c3cc4ccc(OCc5ccc(F)cc5)cc4oc3=O)cc(=O)oc2c1 | – | – | – | – | –
CCc1nc(N2CCCCC2)c2oc3ccccc3c2n1 | – | – | 23515 | – | –
O=C(NNC(=O)C1CCCO1)c1ccc([N+](=O)[O-])cc1 (stereo not drawn) | – | – | – | – | –
CCOc1ccc(NC(=O)CSc2nnc(C3CC3)n2C)cc1 | – | – | – | – | –
Cc1ccc(-c2cc(C)nc3nc(N)nn23)cc1 | – | – | 16426 | – | –
CCC(C)Nc1c([N+](=O)[O-])cc(C)cc1[N+](=O)[O-] (stereo not drawn) | – | – | 24719 | ? | –
O=[N+]([O-])c1ccc(N2CCCCC2)c(Cl)c1N1CCCCC1 | – | – | 19380 | – | –
COc1nc(-c2cccs2)cc(-c2ccc(C)cc2)c1C#N | – | – | 21880 | – | –
COc1ccc(-c2nc3c(C)cc(Br)cn3c2Cc2ccsc2)cc1OC | · | – | – | – | –
CCOC(=O)CSc1nc2c(c(=O)[nH]c(=O)n2C)n1Cc1ccccc1 | – | ? | – | – | –
CCOC(=O)c1cnc(SCC(=O)c2ccc(C)cc2)nc1N | – | – | – | – | –
SMILES | MazF activator | BoNT-F LC inh | Bead autofluor | BoNT A protease | Anthrax LF inh2
CN(/N=C/c1ccc(N(C)C)cc1)C1=NS(=O)(=O)c2ccccc21 | + | – | – | – | –
Cc1oc(-c2ccc3c(c2)OCCO3)cc1C(=O)O | – | – | – | – | –
COc1cccc(NC(=O)CN(C)C(=O)c2cccnc2Sc2ccc(C)c(C)c2)c1 | – | – | ? | – | –
COCc1nnc(NC(=O)CCSc2ccccc2)s1 | – | – | 20338 | ? | –
CCc1cc2c(SCC(=O)O)ncnc2s1 | – | – | 18901 | ? | –
CCOC(=O)c1cc(=O)n(Cc2ccccc2C)c2ccccc12 | – | – | 20854 | – | –
CC(=O)OCC(=O)C1(O)CCC2C3CCC4=CC(=O)CCC4(C)C3(F)C(O)CC21C (stereo not drawn) | – | – | – | – | –
C=CCSc1n[nH]c(-c2ccc(OCCCC)cc2)n1 | – | – | 16907 | – | –
Cc1cc(C)c(N2C(=O)CC(Sc3ccccc3N)C2=O)c(C)c1 (stereo not drawn) | – | – | – | – | –
O=c1onc(-c2ccccc2)n1Cc1ccc([N+](=O)[O-])cc1 | – | – | – | – | –
